Measured values: PubChem BioAssay
Active and inactive are the calls of the source. Unless noted, no rule for the calls is given here.

Legend:
[1] = compound effects on lung adenocarcinoma cell viability – A549, calcein-AM fluorescence, 48 h, basal, profiling panel (AID 1162); conditions: higher = more signal; also: test concentration not given here
[2] = compound effects on differentiated 3T3-L1 adipocyte viability – cell-based, 3T3-L1 adipocytes, calcein-AM fluorescence, 48 h, basal, profiling panel (AID 1163); conditions: 3T3-L1 adipocytes viability, higher = more signal; also: test concentration not given here
[3] = compound effects on hepatocellular carcinoma cell viability – HepG2, calcein-AM fluorescence, 48 h, basal, profiling panel (AID 1164); conditions: higher = more signal; also: test concentration not given here
[4] = compound effects on multiple myeloma cell viability – MM1S, calcein-AM fluorescence, 48 h, basal, profiling panel (AID 1165); conditions: higher = more signal; also: test concentration not given here
[5] = calcein-AM signal in unstimulated myeloma cells – cell-based, calcein-AM fluorescence, 48 h, PK04 Diversity Set, profiling panel (AID 1166); conditions: RPMI8226 myeloma viability, higher = more signal;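 also: cells grown under basal conditions without added stimulus; test concentration not given here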
[6] = JC-1 mitochondrial signal, unstimulated HepG2 cells – cell-based, JC-1 fluorescence, 24 h, 100 nL compound, profiling panel (AID 1167); conditions: HepG2 mitochondrial potential, higher = more signal; also: test concentration not given here
[7] = JC-1 mitochondrial signal, unstimulated adipocytes – cell-based, JC-1 fluorescence, 3T3-L1 adipocytes, 24 h, 100 nL compound, profiling panel (AID 1168); conditions: JC-1 mitochondrial fluorescence, higher = more signal, called active from +8 up or from −8 down; also: test concentration not given here
[8] = JC-1 mitochondrial signal, unstimulated myeloma cells – cell-based, JC-1 fluorescence, RPMI8226, 24 h, 100 nL compound, profiling panel (AID 1169); conditions: JC-1 mitochondrial potential fluorescence, higher = more signal; also: test concentration not given here
[9] = JC-1 mitochondrial signal, unstimulated MM1S myeloma – cell-based, JC-1 fluorescence, 24 h, 100 nL compound, profiling panel (AID 1170); conditions: MM1S mitochondrial potential, higher = more signal; also: test concentration not given here
[10] = resazurin metabolic signal in A549 cells – cell-based, resazurin fluorescence, 24 h, PK04 Diversity Set, profiling panel (AID 1171); conditions: A549 viability, higher = more signal, called active from +8 up or from −8 down; also: test concentration not given here
[11] = resazurin metabolic signal in HepG2 cells – cell-based, resazurin fluorescence, 24 h, PK04 Diversity Set, profiling panel (AID 1172); conditions: HepG2 viability, higher = more signal; also: test concentration not given here
[12] = budding yeast growth changes without added modifier – OD600, strain BY4716, 24 h, basal condition, primary screen (AID 1173); conditions: S. cerevisiae BY4716 growth, OD600, 24 h; higher = more signal, called active from +8 up or from −8 down
[13] = viability profiling in MM1S myeloma cells – cell-based, resazurin fluorescence, basal, 24 h, PK04 Diversity Set, profiling panel (AID 1174); conditions: higher = more signal, called active from +8 up or from −8 down; also: test concentration not given here
[14] = molecular target: Dihydroorotate dehydrogenase (quinone), mitochondrial (Plasmodium falciparum (isolate 3D7)) (UniProt Q08210); assay: inhibition of P. falciparum DHODH – biochemical, C-terminal His tag, absorbance 600 nm, primary screen (AID 1175); conditions: PfDHODH enzyme, DCIP absorbance 600 nm; higher = more signal, called active from +8 up or from −8 down;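 also: recombinant parasite enzyme with a five histidine tag at its C terminus; test concentration not given here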
Dihydroorotate dehydrogenase (quinone), mitochondrial (Plasmodium falciparum (isolate 3D7)), sequence (Q08210 whole entry, looked up): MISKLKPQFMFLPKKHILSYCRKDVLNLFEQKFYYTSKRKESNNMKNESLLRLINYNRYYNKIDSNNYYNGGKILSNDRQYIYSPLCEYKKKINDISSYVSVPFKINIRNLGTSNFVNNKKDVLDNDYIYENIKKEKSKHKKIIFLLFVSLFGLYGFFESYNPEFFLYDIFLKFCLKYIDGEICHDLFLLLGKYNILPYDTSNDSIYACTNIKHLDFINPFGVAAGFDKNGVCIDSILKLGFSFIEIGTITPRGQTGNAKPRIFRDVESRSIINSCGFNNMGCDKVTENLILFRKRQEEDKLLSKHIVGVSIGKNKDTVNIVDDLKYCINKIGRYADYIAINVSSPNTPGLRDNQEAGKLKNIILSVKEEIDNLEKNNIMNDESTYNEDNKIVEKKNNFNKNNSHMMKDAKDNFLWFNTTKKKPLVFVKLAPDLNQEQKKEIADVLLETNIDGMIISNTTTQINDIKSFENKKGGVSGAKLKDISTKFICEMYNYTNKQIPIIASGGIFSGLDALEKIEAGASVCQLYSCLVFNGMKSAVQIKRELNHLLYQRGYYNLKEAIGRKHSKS

[15] = inhibition of PAO1 biofilm formation – strain PAO1, LB-PBS medium, absorbance 600 nm, primary screen (AID 1176); also: test concentration not given here; conditions: P. aeruginosa PAO1 growth/biofilm, A600, 12 h; higher = more signal
[16] = growth modulation of vineyard yeast isolate – strain RM11-1a, OD600, basal, 24 h, primary screen (AID 1177);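 also: cultures grown under basal conditions with no added stressor; test concentration not given here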; conditions: S. cerevisiae RM11-1a growth, OD600, 24 h; higher = more signal, called active from +8 up or from −8 down
[17] = growth of efflux-deficient E. coli DRC39 – strain DRC39, OD650, 24 h, E. coli filamentation inducers, primary screen (AID 1178);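 also: growth measured as culture turbidity by optical density at 650 nm; test concentration not given here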; conditions: E. coli DRC39 acrAB, higher = more signal, called active from +8 up or from −8 down
[18] = growth of efflux-deficient E. coli DRC39 – strain DRC39, OD650, 48 h, E. coli filamentation inducers, primary screen (AID 1179);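 also: screen aims at cell division blockers that make cells filament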; conditions: E. coli DRC39 delta-acrAB growth, higher = more signal, called active from +8 up or from −8 down
[19] = viability profiling in RPMI8226 myeloma cells – cell-based, resazurin fluorescence, basal, 24 h, PK04 Diversity Set, profiling panel (AID 1180); conditions: higher = more signal;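 also: RPMI8826 multiple myeloma cell line at 5000 cells per well; test concentration not given here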
[20] = molecular target: E3 ubiquitin-protein ligase XIAP (Homo sapiens) (UniProt P98170); assay: small molecules binding XIAP protein – biophysical, small-molecule microarray, fluorescence 635 nm, primary screen (AID 1181); conditions: higher = more signal;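 also: score merges 667 nm emission and signal to noise over triplicate slides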
E3 ubiquitin-protein ligase XIAP (Homo sapiens), sequence (P98170 whole entry, looked up): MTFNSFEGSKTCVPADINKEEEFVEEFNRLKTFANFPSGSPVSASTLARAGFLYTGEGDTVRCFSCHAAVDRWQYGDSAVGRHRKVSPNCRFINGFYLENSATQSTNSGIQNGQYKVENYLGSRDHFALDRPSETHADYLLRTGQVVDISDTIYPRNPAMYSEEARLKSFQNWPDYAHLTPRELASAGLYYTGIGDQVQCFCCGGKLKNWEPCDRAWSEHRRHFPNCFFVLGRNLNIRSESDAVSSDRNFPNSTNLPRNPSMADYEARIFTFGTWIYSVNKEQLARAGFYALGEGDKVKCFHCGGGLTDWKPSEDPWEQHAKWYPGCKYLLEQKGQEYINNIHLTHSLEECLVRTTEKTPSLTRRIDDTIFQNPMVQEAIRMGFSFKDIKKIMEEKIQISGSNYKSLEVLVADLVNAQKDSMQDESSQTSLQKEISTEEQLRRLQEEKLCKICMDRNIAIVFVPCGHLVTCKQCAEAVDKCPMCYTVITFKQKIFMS

SMILES	z-score [1]	z-score [2]	z-score [3]	z-score [4]	z-score [5]	z-score [6]	z-score [7]	z-score [8]	z-score [9]	z-score [10]	z-score [11]	z-score [12]	z-score [13]	composite z-score [14]	z-score [15]	z-score [16]	z-score [17]	z-score [18]	z-score [19]	composite z-score [20]
C=CCC(OC(C)=O)[C@@H]1[C@@H](N(Cc2cccc3ccccc23)C(=O)Cc2ccc(OC)cc2)c2cc(OCCCO)ccc2N1C(=O)c1ccc2ccccc2c1 (stereo not given in full)	1.19	2.02	0.692	0.357	1.19	2.55	0.443 (inactive)	0.066	0.433	0.445 (inactive)	0.74	-1.57 (inactive)	0.435 (inactive)	-0.775 (inactive)	-0.37 (inactive)	-0.958 (inactive)	1.22 (inactive)	0.56 (inactive)	1.17	-0.123
COc1ccc([Si](C)(C)[C@@H]2[C@@H](CC(=O)N3Cc4ccccc4C[C@H]3CO)O[C@]3(C(=O)N(Cc4ccc(N5CCOC5=O)cc4)c4ccccc43)[C@H]2C)cc1	0.369	0.704	0.115	-1.07	-0.876	0.966	1 (inactive)	-1.11	0.359	-0.674 (inactive)	-0.231	-0.678 (inactive)	-1.49 (inactive)	-0.836 (inactive)	1.18 (inactive)	0.455 (inactive)	0.868 (inactive)	0.465 (inactive)	-0.504	0.0049
COC(=O)C(CC#Cc1ccc2c(c1)[C@]1(C(=O)N2)[C@H](C(=O)N2CCc3cc(OC)c(OC)cc3C2)[C@H]2C(=O)O[C@H](c3ccccc3)[C@H](c3ccccc3)N2[C@@H]1c1ccccc1OCCO)C(=O)OC	-0.179	-0.665	0.43	-0.151	0.546	-0.0236	0.968 (inactive)	-0.839	-1.42	-0.694 (inactive)	-0.553	1.79 (inactive)	-1.03 (inactive)	-7.03 (inactive)	3.81 (inactive)	2.83 (inactive)	0.154 (inactive)	0.618 (inactive)	-0.705	-0.11
CC(C)(C)N1CC=CC23O[C@@H]4/C=C\CCCOC(=O)C4[C@H]2C(=O)N(CCCCCO)[C@@H]3C1=O (stereo not given in full)	-0.373	1.03	-0.927	1.59	0.382	-0.0838	0.186 (inactive)	0.116	-0.00811	-0.543 (inactive)	-0.144	0.309 (inactive)	0.0676 (inactive)	-0.22 (inactive)	0.481 (inactive)	-0.746 (inactive)	0.0531 (inactive)	-0.0503 (inactive)	-0.119	-0.11
O=C(NCC(O)CO)C1N=C(c2ccc(OCCCO)cc2)N(c2ccccc2)O1 (stereo not given)	-0.508	-0.293	0.285	1.22	-1.53	0.499	-0.761 (inactive)	-0.877	0.571	-0.0914 (inactive)	-0.664	-0.732 (inactive)	-0.783 (inactive)	-0.568 (inactive)	-1.41 (inactive)	-0.406 (inactive)	0.015 (inactive)	-0.003 (inactive)	-1	-0.142
O=C1C=C(c2ccccc2)C(=O)C2=C1CC([C@H]1Oc3ccccc3S(=O)(=O)N3CCC[C@@H]13)=CC2	-0.653	-0.17	-1.05	-3.2	-3.99	-3.49	-2.49 (inactive)	-1.16	-2.67	-0.0039 (inactive)	0.203	-3.37 (inactive)	-7.16 (inactive)	-1.54 (inactive)	-0.0461 (inactive)	-0.926 (inactive)	0.0769 (inactive)	-0.807 (inactive)	-4.88	-0.127
CC(C)=CCCC(C)=CC(O)C1C=CC2C(=O)NC(=O)C2N1Nc1ccccn1 (stereo not given)	0.531	-0.446	1.29	0.617	0.586	-0.23	-0.503 (inactive)	0.333	0.0809	-1.39 (inactive)	-1.33	0.386 (inactive)	-0.58 (inactive)	0.242 (inactive)	1.55 (inactive)	-0.881 (inactive)	-0.222 (inactive)	0.528 (inactive)	-0.754	0.0602
C=CCC(OC(C)=O)[C@@H]1[C@@H](N(Cc2cccc3ccccc23)C(=O)c2ccc(-c3ccccc3)cc2)c2cc(OCCCO)ccc2N1C(=O)Cc1ccc2ccccc2c1 (stereo not given in full)	-0.217	0.153	0.581	-1.54	-0.729	1.9	-0.407 (inactive)	-0.342	0.164	0.706 (inactive)	0.236	0.716 (inactive)	0.331 (inactive)	-0.0628 (inactive)	0.444 (inactive)	-0.368 (inactive)	-0.416 (inactive)	-0.236 (inactive)	0.193	-0.179
